The whole screen tested about 48,000 compounds, of which about 13,000 (27%) showed an effect of 50% or more. The list shows a part of the results.
System: Wolbachia pipientis
Assay: Anti-Wolbachia Cell-Based Screen
Assay type: functional
Set-up: scale not given: in the data most compounds retested in dose-response had high values
Conditions: 5 µM

Row | SMILES | Percent Effect
1 | CS(=O)(=O)NCC1CCCCN1C(=O)c1ccsc1 (configuration not stated) | -1.868%
2 | CC(Cn1cncn1)NC(=O)Nc1ccc(COC2CCCC2)cc1 (configuration not stated) | -11.48%
3 | Cc1[nH]ncc1CCCNC(=O)N1CCCC(c2nncn2C)C1 (configuration not stated) | 131.8%
4 | CC(NC(=O)CCCc1ccc(Cl)cc1)c1n[nH]c(=O)[nH]1 (configuration not stated) | 26.11%
5 | O=C(NCCc1cc(=O)[nH]cn1)c1[nH]nc2c1CCCC2 | -3.827%
6 | CCC(=O)N1CCC(c2nc(N3CCCCC3)ncc2S(C)(=O)=O)CC1 | 129%
7 | CS(=O)(=O)N1CCC2(CC1)CN(CC1CCOC1)c1ccccc12.O=C(O)C(F)(F)F (configuration not stated) | 90.82%
8 | CSc1ccc(OCCN2CCC(n3cncn3)CC2)cc1 | 98.24%
9 | COc1cc2cc(C(=O)O)n(C)c2c(OC)c1OC | -1.189%
10 | O=C(NCc1ccc2c(c1)OCO2)[C@@H]1C=CCN1c1ncccn1 | 142.5%
11 | CCc1nc2n(n1)CC(NCc1nc(-c3cccnc3)no1)CC2 (configuration not stated) | -12.29%
12 | CCOCCNC(=O)Cc1cccc(I)c1 | 3.378%
13 | CC1CCN(S(=O)(=O)N2CCc3c(c(C(=O)O)nn3CC3CC3)C2)CC1 | -12.69%
14 | CN(C)c1cccc(CNC(=O)Nc2ccc3[nH]nnc3c2)n1 | 0.1018%
15 | CC1CCN(C(=O)CSCc2nc(C3CC3)no2)CC1 | 2%
16 | Cc1cnc(N2C[C@@H]3[C@@H](C2)OCC(=O)N3CC2CC2)nc1 | 5.534%
17 | Cc1nc(-c2noc3ccc(C(=O)NCCN4CCOCC4)cc23)co1 | -13.78%
18 | CCN(CC)S(=O)(=O)c1cc(NC(=O)CCc2cscn2)ccc1C | -4.761%
19 | CCN1CCN(Cc2coc(-c3cccc(F)c3)n2)CC1 | 3.559%
20 | COCCCN1CC2(CCCN(c3ncnc4[nH]cnc34)C2)CCC1=O (configuration not stated) | -3.857%
21 | O=C(O)C(F)(F)F.O=C(c1cnccn1)N1CCC(F)(F)C2(CCN(c3ccccn3)C2)C1 (configuration not stated) | -12.88%
22 | CNC(=O)c1cccc(CNC2CCSc3c(Cl)cccc32)c1 (configuration not stated) | -5.902%
23 | C=C(C)COc1cccc(CNCCc2c[nH]cn2)c1 | -1.571%

Row | SMILES | Percent Effect
24 | CNC(=O)c1cc2c(nc1NCC(C)C)CCN(CC1CC1)CC2.O=C(O)C(F)(F)F.O=C(O)C(F)(F)F | 9.792%
25 | CC(C)c1nnc2n1CCN(C(=O)COc1ccc(C(N)=O)cc1)C2 | -6.982%
26 | CC(C)(C)C(=O)NCCc1cc2nc(-c3ccncc3)ccn2n1 | 129.3%
27 | CC(=O)c1ccc(S(=O)(=O)N2CCC(c3n[nH]c(C)n3)CC2)cc1 | 9.052%
28 | O=C(Nc1ccc(CCN2CCSCC2)cc1)NC1CC1 | -3.133%
29 | Fc1cccc(N2CCCC3(C2)CN(c2ncccn2)CCO3)c1.O=C(O)C(F)(F)F.O=C(O)C(F)(F)F (configuration not stated) | -1.466%
30 | NCc1cnn(-c2ccccc2C(=O)NCc2ccncc2)c1 | -9.699%
31 | CC(C)c1nc(C2CCCN2c2cnc3ccccc3n2)no1 (configuration not stated) | -9.022%
32 | CS(=O)(=O)N1CCC(C(=O)NCCNc2ncccn2)CC1 | -2.901%
33 | COc1c(CNC(c2nccn2C)C(C)C)c(C)nn1C (configuration not stated) | -4.434%
34 | CCOC1COC2(CCN(c3cccc(C)n3)CC2)C1.O=C(O)C(F)(F)F (configuration not stated) | 89.3%
35 | Cn1cc(C2CC(=O)NC23CCN(C(=O)NC2CC2)CC3)cn1 (configuration not stated) | 102%
36 | CC(C)C1CN(c2nccc(N)n2)CCC(=O)N1Cc1ccc(F)cc1 (configuration not stated) | 6.607%
37 | COc1ccccc1-c1nnc([C@H]2CCN(C(C)=O)C2)o1 | 4.286%
38 | CN(Cc1cnn(C)c1)S(=O)(=O)N1CCc2ccccc2C1 | 11.11%
39 | COc1ccc(Cc2ncc3c(n2)CN(C(=O)C2COCCO2)C3)cc1 (configuration not stated) | -5.777%
40 | Cc1ccc(OCC(=O)NCc2ccco2)nc1 | -11.41%
41 | COc1cccc(CC2CN(C3CCN(C(C)=O)CC3)CCO2)c1 (configuration not stated) | -14.95%
42 | Cc1ccc(CN2C[C@@H]3[C@@H](C(=O)N4CCCC4)CCS(=O)(=O)[C@@H]3C2)cc1.O=C(O)C(F)(F)F | -5.739%
43 | Oc1cccc(CNCCC2CCCO2)c1 (configuration not stated) | 17.11%
44 | O=C(Cc1ccc(O)cc1)N1CCCC(O)(CN2CCOCC2)CC1 (configuration not stated) | 136.3%
45 | CC(C)N(C)C(=O)C1=NOC2(CCN(C(=O)c3ccccn3)C2)C1 (configuration not stated) | 12.65%
46 | COCCc1noc(CNC(C)(CO)C2CCCCC2)n1 (configuration not stated) | 130.3%

Row | SMILES | Percent Effect
47 | Cc1nn(C)c(C)c1C1CCCN1CC(=O)NC(C1CC1)C1CC1 (configuration not stated) | 8.112%
48 | O=C(Nc1ccccc1)N1C(CO)[C@]2(O)CC[C@H]1CC2 (some centres not stated) | 93.37%
49 | COCCn1cc(NC(=O)NCC2CCN(c3ccccc3)C2)cn1 (configuration not stated) | 6.997%
50 | CC(C)n1cc(CN2CCCN(C(=O)COC3CCCC3)CC2)cn1 | 98.23%
51 | CN(C)C(=O)[C@H]1C[C@H]2OCC[C@H]2N(CCOc2ccc(Cl)cc2)C1.O=C(O)C(F)(F)F | -1.97%
52 | CCS(=O)(=O)N1Cc2nccn2CC(Cn2nc(C)nc2C)C1 (configuration not stated) | 6.553%
53 | CN(Cc1cccnc1)CC1CN(C(=O)C2CC2)Cc2nccn2C1.O=C(O)C(F)(F)F.O=C(O)C(F)(F)F (configuration not stated) | -3.173%
54 | Cc1cnn(CC2CCCN2C(=O)Cc2cn3ccsc3n2)c1 (configuration not stated) | 12.98%
55 | COc1ccc2[nH]cc(C(=O)N3CC[C@H](CO)[C@@H](O)C3)c(=O)c2c1 | 6.79%
56 | O=C(CSc1nc2c(cnn2CCO)c(=O)[nH]1)N1CCCCCC1 | -26.62%
57 | O=C(CCc1cc2n(n1)CCCN(C(=O)[C@H]1CCCO1)C2)NC1CC1 | 170.3%
58 | CN(C)c1ccc(CC2CCCN(c3cnccn3)C2)nn1 (configuration not stated) | 93.08%
59 | CCc1nnc(N2C[C@@H](NC(C)=O)[C@H](c3ccc(C)o3)C2)s1 | 0.4936%
60 | CCc1ocnc1C(=O)N1CCOC(c2nc(C(C)C)n[nH]2)C1 (configuration not stated) | 114.1%
61 | CS(=O)(=O)N1C[C@@H]2CC[C@H](C1)N(C(=O)CCc1n[nH]c3c1CCCC3)C2 | -4.237%
62 | COc1ccc(OC)c(CN(C)c2ncc(S(N)(=O)=O)s2)c1 | -0.04358%
63 | Cc1ncsc1CCN(C)C(=O)CN1CC2(CCCC2)CC1=O | -2.773%
64 | CCN(C)C1COC2(CCN(C(=O)c3cccc(Cl)c3)CC2)C1.O=C(O)C(F)(F)F (configuration not stated) | -32.01%
65 | CCN(Cc1noc(C)n1)C(=O)C(c1ccccc1C)N(C)C (configuration not stated) | 20.53%
66 | CN(C)c1cc(C(=O)N2CCCC2c2cnn(C)c2)ccn1 (configuration not stated) | 118.6%
67 | Cc1ncccc1OC1(C(=O)NCCCN2CCOCC2)CCNCC1 | -8.588%
